“And” between values parts separate entries of the source, which are not always exact repeats. Identical values can stand only once. Results filed as inconclusive are left out. A call without a number means that no potency is given here. The source made the active and inactive calls. The call rests on the fitted dose curve; in most records, active means well fitted cell-killing curve with a large enough effect; inconclusive means small, poorly fitted or top-dose-only effect, or effect the other way; inactive means flat fitted curve, though single readings scatter.
What follows are molecules tested on OV90 (assay: Primary qHTS to identify gynecologic anti-cancer compounds using libraries of approved drugs and bioactive compounds (AID 1345084; further: nearly all actives have a fitted effect of over 55% in size)). Details: Gynecologic cancer cell panel viability, ATPlite luminescence, 48 h; series mostly up to 57.5 µM.
In short: (§1)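 In this quantitative HTS, cell killing is estimated from loss of ATP-dependent luciferase light. Cells see five compound concentrations over a 48 h exposure.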
Potency means the concentration at half of the fitted maximal effect.

SMILES	Potency
O=c1[nH]sc2cc(Cl)ccc12	inactive
CC[C@@]1(O)C(=O)OCc2c1cc1n(c2=O)Cc2c-1nc1ccccc1c2/C=N/OC(C)(C)C	8.91 µM (active)
O=C(O)CNC(=O)CNC(=O)CNC(=O)CSC(=O)c1ccccc1	inactive
Nc1c2ccccc2nc2ccccc12	28.2 µM (active)
CC1CC(=O)NN=C1c1ccc(NCC(C)(C)NCC(O)COc2cc(Cl)ccc2C#N)cc1 (configuration not stated)	inactive
O=S(=O)(O)c1ccc2nc(-c3ccccc3)[nH]c2c1	inactive
C[C@H](CN1CCCC1)C(=O)c1ccc(C(F)(F)F)cc1	inactive
COC(=O)c1cc(Cl)ccc1NS(=O)(=O)C(F)(F)F	inactive
CC(NCCC(c1ccccc1)c1ccccc1)c1ccccc1 (configuration not stated)	28.2 µM (active)
CCCCCCCCCCCCCCCCCCNC(=O)OC1CCN(C(=O)OC[C@H](COC(=O)N(Cc2cccc[n+]2CC)C(=O)c2ccccc2OC)OC)CC1	28.2 µM (active)
CCN(CC)CCOc1ccc(/C(=C(\Cl)c2ccccc2)c2ccccc2)cc1	14.1 µM (active)
NC(=O)C1(N2CCCCC2)CCN(CCCN2c3ccccc3CCc3ccc(Cl)cc32)CC1	22.4 µM (active)
CC(C)(C)c1ccc(O)c(O)c1	35.5 µM (active)
CCOC(=O)C1=C(C)NC(C)=C(C(=O)OCC)C1c1ccccc1/C=C/C(=O)OC(C)(C)C	inactive
O=C(Nc1ccc(S(=O)(=O)N2CCOCC2)cc1)c1cc(Cl)ccc1NS(=O)(=O)c1ccc(Cl)s1	inactive
OC1(c2ccc(Cl)c(C(F)(F)F)c2)CCN(CCCC(c2ccc(F)cc2)c2ccc(F)cc2)CC1	25.1 µM (active) and 31.6 µM (active)
CO[C@@H]1[C@@H](OC)[C@H](C)[C@@](O)(CC(=O)O)O[C@H]1[C@H](C)[C@H]1O[C@@]2(CC[C@@](C)([C@H]3CC[C@@](C)([C@@H]4O[C@@H]([C@H]5O[C@](C)(O)[C@H](C)C[C@@H]5C)C[C@@H]4OC4C[C@H](OC)[C@@H](OC)[C@H](C)O4)O3)O2)C[C@H](O)[C@H]1C (some centres not stated)	1.78 µM (active)
Nc1cccc2c(N)cccc12	20 µM (active)

The molecules below were run on PA-1 in the same assay as above. Details: Gynecologic cancer cell panel viability, ATPlite luminescence, 48 h; series mostly up to 57.5 µM.
In short: as §1

SMILES	Potency
O=C1Nc2ccccc2C1(c1ccc(O)cc1)c1ccc(O)cc1	inactive
O=C(O)CNC(=O)CNC(=O)CNC(=O)CSC(=O)c1ccccc1	inactive
Nc1ncnc2n[nH]c(Nc3ccc(F)cc3)c12	25.1 µM (active)
CC1CC(=O)NN=C1c1ccc(NCC(C)(C)NCC(O)COc2cc(Cl)ccc2C#N)cc1 (configuration not stated)	inactive
O=S(=O)(O)c1ccc2nc(-c3ccccc3)[nH]c2c1	inactive
C[C@H](CN1CCCC1)C(=O)c1ccc(C(F)(F)F)cc1	inactive
COC(=O)c1cc(Cl)ccc1NS(=O)(=O)C(F)(F)F	inactive
CC(C(O)c1ccccc1)N(C)CCOC(c1ccccc1)c1ccccc1 (configuration not stated)	inactive
CCCCCCCCCCCCCC[N+](C)(C)C	11.2 µM (active)
CCCCCCCCCCCCCCCCCCNC(=O)OC1CCN(C(=O)OC[C@H](COC(=O)N(Cc2cccc[n+]2CC)C(=O)c2ccccc2OC)OC)CC1	12.6 µM (active)
CC(=O)Oc1ccc(C2(c3ccc(OC(C)=O)cc3)Oc3ccccc3NC2=O)cc1	31.6 µM (active)
CCOC(=O)C1=C(C)NC(C)=C(C(=O)OCC)C1c1ccccc1/C=C/C(=O)OC(C)(C)C	inactive
OC1(c2ccc(Cl)c(C(F)(F)F)c2)CCN(CCCC(c2ccc(F)cc2)c2ccc(F)cc2)CC1	inactive
CCCCCC(=O)O[C@]1(C(C)=O)CC[C@H]2[C@@H]3CCC4=CC(=O)CC[C@]4(C)[C@H]3CC[C@@]21C	inactive

From PubChem BioAssay (NCATS)
